Bioassay records from PubChem.
Compounds with a hit are over-represented: about 3.1% of the library has one in this group of screens.
BoNT-F LC inh: blocks Botulinum neurotoxin F light chain protease; Multiplex microsphere protease cleavage assay, flow cytometry; inhibition, % at 10 µM; 0.22% of 360,000 active; AID 588497; in the data active = inhibition above about 35%, passing the limit was not always enough; inconclusive = no clear call, values can overlap the other calls; note: plate controls were buffer without enzyme for full effect and enzyme alone for no effect
BoNT A protease: blocks Botulinum neurotoxin A light chain protease | multiplex microsphere protease substrate cleavage, flow cytometry | 0.17% of 360,000 active | inhibition, % at 10 µM | AID 588499; note: plate controls were buffer without enzyme for full effect and enzyme alone for no effect
Bead autofluor: flagged as autofluorescent in microsphere protease counterscreen; compound autofluorescence counterscreen, microsphere flow cytometry; stronger effect = higher value; fluorescence intensity (no concentration beside the values); 3.1% of 360,000 active; AID 624483; in the data active = fluorescence intensity above about 16000; inconclusive = no clear call, values can overlap the other calls
Anthrax LF prot: anthrax lethal factor protease inhibition; P15917; multiplex microsphere protease cleavage assay, LF; inhibition, % at 10 µM; 0.12% of 360,000 active; AID 588501; note: plate controls were buffer without enzyme for full effect and enzyme alone for no effect
PriA SSB inh: K. pneumoniae PriA-SSBct interaction inhibition; AID 1272365; AlphaScreen SSBct-PriA binding, biotinylated peptide; inhibition, % at 33 µM; 0.6% of 430,000 active; in the data active = inhibition mostly above about 37%, no sharp cut-off; inactive = mostly below about 20%;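 note: plate controls were negative control peptide for no effect and reference peptide for full effect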
* marks the source's active call; other numbers are inactive results; ? = inconclusive; / = no result given; + = active, no number. Cut-off read from the data, not from the text of the source, unless noted: active = inhibition above about 30%; inconclusive = no clear call, values can overlap the other calls; inactive = below that.

SMILES	BoNT-F LC inh	BoNT A protease	Bead autofluor	Anthrax LF prot	PriA SSB inh
c1ccc(C2Nc3ccccc3-c3nc4ccccc4n32)cc1 (configuration not stated)	-9.4	-1.2	7224	-8.7	-8.8
Cc1ccccc1NC(=O)CSc1n[nH]c(-c2ccccn2)n1	-12.5	-1.6	5393	6.3	105.8*
CC(NC(=O)c1ccc(-c2cc(C(F)(F)F)ccc2Cl)o1)c1ccccc1 (configuration not stated)	-0.2	?	20639*	1.4	-0.3
CCc1ccc(-c2csc(/C(C#N)=C/Nc3ccc(C(=O)OCCN(CC)CC)cc3)n2)cc1	/	/	/	/	-3.0
O=c1[nH]c(N/N=C/c2ccccc2)nc2ccccc12	-3.1	-2.0	16682*	-4.5	/
CCOC(=O)N1CCN(S(=O)(=O)c2ccc(C)cc2)C1c1ccc(OC)cc1 (configuration not stated)	2.9	0.7	3917	0.2	-4.8
CC(C)OCc1ccc(O)c2ncccc12	/	/	/	/	86.9*
Cc1nc(SCC(=O)Nc2ccccc2C(F)(F)F)cc(-c2ccccn2)n1	/	/	/	/	-8.0
CCN(CC)CCCNS(=O)(=O)c1ccc(OC)cc1	-3.5	?	17061*	-1.4	-18.1
FC(F)(F)c1cc(Oc2ccc(Cl)cc2)nc(-c2ccccn2)n1	-8.0	-3.3	23289*	-2.0	-19.1
O=C(CCCNS(=O)(=O)c1cccc2nsnc12)N1CCCCC1	-12.7	-0.1	4308	-1.2	-4.3
COc1ccc(CC(=O)Nc2ccc(-c3noc(-c4ccccc4OC)n3)cc2)cc1	0.4	?	22431*	-1.5	-0.1
COc1cccc(C2=NOC(C(=O)N3CCOCC3)C2)c1 (configuration not stated)	1.0	-1.7	8080	0.6	-1.2
CCC(=O)NCCCn1nc(-c2ccc(F)cc2)ccc1=O	/	/	/	/	-2.0
C=CCN1C(=O)CS/C1=N/c1nccs1	-6.5	-6.4	21993*	-2.0	/
Cc1cc(NC(=O)c2ccc(Cl)cc2)ccc1NC(=O)c1ccccc1Cl	37.1*	4.1	2820	-12.5	-18.3
Cc1ccc(S(=O)(=O)NCCN=C(CN2CCCC2)NS(=O)(=O)c2ccc(C)cc2)cc1	-4.9	?	24857*	-8.0	-4.7
COc1ccc(CCNC(=O)NCC(c2ccsc2)N(C)C)cc1 (configuration not stated)	/	/	/	/	-2.0
N#CCSc1cccc2cccnc12	/	/	/	/	84.5*
O=C(NCC(O)(c1cccs1)C1CC1)Nc1ccc2c(c1)OCO2 (configuration not stated)	/	/	/	/	-15.0
COc1cccc(C(=O)Cn2c(N3CCOCC3)nc3c2c(=O)n(C)c(=O)n3C)c1	-0.6	-0.5	16198*	-2.9	-5.1
COc1ccc(/C=N/N2CCN(c3ccccc3OC)CC2)cc1OC	-1.1	?	16494*	-4.9	/
CN1CCN(C(=O)N(c2ccccc2)c2ccccc2)CC1	?	-1.5	3397	-9.2	-1.4
COc1ccc(C(=O)NN=Cc2ccc(OC)c(COc3ccccc3Br)c2)c(OC)c1	/	/	/	/	-2.8
CC(=O)c1cccc(NS(=O)(=O)c2cccc(F)c2)c1	/	/	/	/	-5.0
SMILES	BoNT-F LC inh	BoNT A protease	Bead autofluor	Anthrax LF prot	PriA SSB inh
Cc1cccc(NC(=S)NNC(=O)c2ccco2)c1	1.4	0.3	9510	-0.6	4.3
CCOC(=O)N1CCN(c2cc(N3CCN(CC)CC3)c(F)cc2[N+](=O)[O-])CC1C (configuration not stated)	0.8	3.2	18259*	-5.3	-1.3
O=C(c1cccs1)n1nc(-c2ccccc2)nc1NCc1ccc(F)cc1	-5.9	?	25264*	-2.8	-5.7
Cn1nnc(-c2ccc(OCc3ccccc3F)cc2)n1	-3.4	-0.4	23800*	-5.0	-17.6
O=C(CSc1nnc(-c2ccccc2)o1)Nc1nsc(-c2ccccc2)n1	/	/	/	/	2.0
Nc1nc(-c2ccccc2)cc(N2CCCCC2)n1	6.8	0.7	2318	0.8	-6.2
COCCNC(=O)C(=O)NCC(O)c1cccn1C (configuration not stated)	/	/	/	/	-9.0
O=c1[nH]nc(Cc2ccc(Cl)cc2Cl)c2ccccc12	4.5	0.2	4500	0.4	-5.3
Cc1[nH]nc(N=CC2=C(O)CC(c3ccco3)CC2=O)c1-c1ccc(Cl)cc1 (configuration not stated)	-3.6	-3.4	23437*	-0.6	-7.6
COc1cc(NC(=O)c2ccc3c(c2)OCO3)ccc1NC(=O)C(C)C	0.0	0.1	9607	-6.5	-1.0
COc1cccc(/C=N/NC(=O)CSc2cccc3cccnc23)c1	?	-1.4	4139	3.5	+
